Source: PubChem (National Center for Advancing Translational Sciences (NCATS))
MCF10A rerep: inducers of DNA re-replication in MCF 10A breast cells; MCF 10A DNA re-replication, Hoechst nuclear intensity, 48 h; 350,000 tested, 2.9% active; Potency, µM (series often up to 46.1 µM), without a hit: top-dose activity, positive = re-replication, hits mostly activators; further: % of control where 0% means no effect; nearly all actives have a fitted effect of over 50% in size
KB-V1 MDR tox: kills drug-selected multidrug resistant KB-V1 cells; KB-V1 MDR cells viability, CellTiter-Glo, 72 h; Potency, µM (doses to about 46.1 µM), actives largely listed as cytotoxic; 400,000 tested, 3.4% active; further: on the % scale 0 is the no-effect control and ±100 the full control effect; nearly all actives have a fitted effect of over 60% in size
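KB-V1, DMEM (no phenol red) + 10% FBS; cpd pin-transferred, titration series; 72 h, 37 degrees C; CellTiter-Glo, luminescence. Data normalized, curve-fit.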
HT1080 IDH1KD tx: kills HT-1080 cells with IDH1 knockdown; HT-1080 IDH1 knockdown viability, ATP luminescence, 48 h; AID 686971; 360,000 tested, 2% active; Potency, µM (series often up to 46.1 µM), for inactives: at the highest dose activity, negative = toxicity, hits mostly cytotoxic;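 further: 0% = DMSO wells and -100% = cell-free medium wells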
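Viability of IDH1-knockdown HT-1080 fibrosarcoma cells was assessed by CellTiter-Glo after 48 h at 37 °C with titrated compound; concentration-effect curves were classified by fit quality and response size.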
HT1080NT lethal: kills 2HG-producing HT-1080-NT fibrosarcoma cells | Potency, µM (doses to about 46.1 µM), inactives show at the highest dose activity, negative = less viability, actives largely listed as cytotoxic | AID 686970 | 360,000 tested, 1.6% active | HT-1080-NT fibrosarcoma viability, CellTiter-Glo ATP luminescence, 48 h;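 further: NT is the 2HG producing partner of a matched IDH1 knockdown line; 0% = DMSO-treated cells and -100% = media-only wells without cells; nearly all actives have a fitted effect of over 55% in size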
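Compounds were tested in concentration-response format on HT-1080-NT cells for 48 hours at 37 degrees C. Cell viability came from CellTiter-Glo luminescence; curves were classified by r2, response magnitude and activity.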
SW480 rerep: induces DNA re-replication in SW480 colon adenocarcinoma cells; SW480 DNA re-replication, Hoechst DNA content imaging, 48 h; Potency, µM (top dose mostly 46.1 µM), inactives show at the top dose re-replication activation, actives largely listed as activators; 340,000 tested, 1.8% active; AID 624297; further: % of control where 0% means no effect; nearly all actives have a fitted effect of over 55% in size
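SW480 cells exposed to compounds for 48 hr at 37 C, 5% CO2, then Hoechst-stained 40 min. Nuclear DNA content imaged by fluorescence scanning (405 nm excitation, 500-530 nm emission); re-replication scored as increased high-intensity nuclei.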
KB-3-1 tox: kills parental KB-3-1 adenocarcinoma cells; AID 1347075; Potency, µM (titrated, usually from 46.1 µM), most hits filed as cytotoxic; 400,000 tested, 1.4% active; KB-3-1 viability, CellTiter-Glo ATP luminescence, 72 h; further: on the % scale 0 is the no-effect control and ±100 the full control effect; nearly all actives have a fitted effect of over 60% in size
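72 h, 37 °C compound treatment of KB-3-1 parental cells; CellTiter-Glo added, 10 min, luminescence read. Data corrected against DMSO-only plates and normalized before curve fitting.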
Active calls of the source: *; i = inactive; ? = inconclusive; / = no result given. In the library only some 7.9% were active in any assay of this set; here they are far more common. The call rests on the fitted dose curve; in most records, active means well fitted curve in the direction sought with a large enough effect; inconclusive means small, poorly fitted or top-dose-only effect, or another doubt; inactive means no such curve, though single readings can be large; an effect the other way counts as inactive or inconclusive. Potency means the concentration at half of the fitted maximal effect.

SMILES | MCF10A rerep | KB-V1 MDR tox | HT1080 IDH1KD tx | HT1080NT lethal | SW480 rerep | KB-3-1 tox
O=C(c1cccc(Cl)c1)N1CCN(c2ccc3c(c2)C2CC3CCN2C(=O)OCc2ccccc2)CC1 (stereo unspecified) | / | 16µM* | ? | ? | / | ?
O=C(NCc1cccs1)C1CC(c2ccc(Cl)cc2)=NO1 (stereo unspecified) | 9.2µM* | ? | ? | -22% | ? | ?
CC1CN(C(=O)/C=C/c2ccccc2Cl)CC(C)O1 (stereo unspecified) | 35% | i | 0% | 6% | ? | i
CC1Cc2ccccc2N1C(=O)c1ccnc(C(C)(C)C)c1 (stereo unspecified) | 23% | i | 11% | 5% | 2% | i
O=C1CC(N2CCN(Cc3ccccc3)CC2)C(=O)N1CCc1ccccc1 (stereo unspecified) | 26µM* | i | 5% | 7% | -5% | i
CN1CCN(c2ccccc2NC(=O)c2ccc(-c3ccc(Br)cc3)o2)CC1 | 4.1µM* | ? | 2.6µM* | ? | 8.2µM* | ?
Cc1cc(C)c(S(=O)(=O)N2CCN(C(=O)C3CCCO3)CC2)c(C)c1 (stereo unspecified) | 30% | i | 0% | -5% | ? | i
COc1cccc(N=c2oc3ccccc3cc2-c2nc3ccccc3[nH]2)c1 | 11% | 18µM* | ? | ? | 19% | i
Cc1ccc2nc(SCc3ccccc3)c(C=O)c(=O)n2c1 | 1% | 8.2µM* | 8% | 8% | -13% | i
CCc1ccc(OCC(=O)Nc2ccc(S(=O)(=O)Nc3cc(C)on3)cc2)c(Br)c1 | -44% | / | 0% | 4% | 0% | /
COc1ccc(C2c3ccc4ccccc4c3Oc3ncn(CCO)c(=N)c32)cc1 (stereo unspecified) | ? | i | 12µM* | ? | ? | i
CC1(C)CC(=O)C2=C(C1)NC1=C(C(=O)c3ccccc31)C2c1ccc(O)cc1 (stereo unspecified) | -1% | i | -7% | -8% | -2% | i
COc1cc2c(cc1OC)CN(CC(=O)Nc1ccc3c(c1)OC(F)(F)O3)CC2 | 19% | 13µM* | 10% | 14% | -1% | i
Cc1cccc(NC(=O)/C(C#N)=C/c2cn(CC(=O)NCc3ccco3)c3ccccc23)c1C | ? | ? | -46% | -46% | ? | ?
c1ccc(-c2ccncn2)cc1 | -4% | i | 15% | 22% | 3% | i
Cc1nc(NC(=O)/C=C/c2ccco2)sc1C | ? | ? | ? | -12% | 8.2µM* | 4.1µM*
CCN(CC)CCCNC(=S)N1CCN(c2nc3ccccc3n2CC)CC1 | ? | ? | -12% | -20% | ? | i
c1ccc(Nc2nc(N3CCCCC3)nc(N3CCNCC3)n2)cc1 | -2% | 21µM* | ? | ? | -3% | i
Cc1ccc(N/C=C(\C2OC(=O)c3ccccc32)[N+](=O)[O-])c(C)c1 (stereo unspecified) | 16% | i | 0% | 1% | -2% | i
Cc1cc(C)c2[nH]c(=O)c(C(c3nnnn3C(C)(C)C)N(Cc3ccco3)CC3CCCO3)cc2c1 (stereo unspecified) | -13% | i | -3% | 12% | -1% | i
CC1=CC(C)(C)N(C(=O)CSc2nnc(-c3ccc(C)cc3)o2)c2ccc(C)cc21 | ? | 8.2µM* | -7% | -2% | 16% | ?
O=C(Cc1cccs1)NC1C(=O)N2C(C(=O)[O-])=C(C[n+]3ccccc3)CSC12 (stereo unspecified) | -2% | / | / | / | -2% | /
COC(=O)c1ccc(NC(=O)c2cc3cc(C)ccc3n2C)cc1 | / | i | / | / | / | i
O=c1[nH]c(N/N=C\c2ccc3c(c2)OCO3)nc2ccccc12 | 19% | i | -11% | 2% | 4% | ?
Cc1cc(C)c2nc(N3CCC(C(=O)NCCCN4CCCCC4)CC3)sc2c1 | ? | ? | 18µM* | 23µM* | 15% | ?
